45 molecules from PubChem BioAssay AID743255 (National Center for Advancing Translational Sciences (NCATS), 2014) can be followed below.

Out of some 390,000 compounds screened, about 910 (0.23%) were called active. Inconclusive results (about 5%) are left out. For the sample, actives were picked, then their nearest neighbours and some compounds at random. Values without a mark were called inactive. The call rests on the fitted dose curve; in most records, active means well fitted inhibition curve with a large enough effect; inconclusive means small, poorly fitted or top-dose-only effect; inactive means no such curve, though single readings can be large or run the other way.
On the % scale 0 is the no-effect control and ±100 the full control effect; potency means the concentration at half of the fitted maximal effect.

Ubiquitin carboxyl-terminal hydrolase 1 (Homo sapiens), sequence (O94782 whole entry, looked up): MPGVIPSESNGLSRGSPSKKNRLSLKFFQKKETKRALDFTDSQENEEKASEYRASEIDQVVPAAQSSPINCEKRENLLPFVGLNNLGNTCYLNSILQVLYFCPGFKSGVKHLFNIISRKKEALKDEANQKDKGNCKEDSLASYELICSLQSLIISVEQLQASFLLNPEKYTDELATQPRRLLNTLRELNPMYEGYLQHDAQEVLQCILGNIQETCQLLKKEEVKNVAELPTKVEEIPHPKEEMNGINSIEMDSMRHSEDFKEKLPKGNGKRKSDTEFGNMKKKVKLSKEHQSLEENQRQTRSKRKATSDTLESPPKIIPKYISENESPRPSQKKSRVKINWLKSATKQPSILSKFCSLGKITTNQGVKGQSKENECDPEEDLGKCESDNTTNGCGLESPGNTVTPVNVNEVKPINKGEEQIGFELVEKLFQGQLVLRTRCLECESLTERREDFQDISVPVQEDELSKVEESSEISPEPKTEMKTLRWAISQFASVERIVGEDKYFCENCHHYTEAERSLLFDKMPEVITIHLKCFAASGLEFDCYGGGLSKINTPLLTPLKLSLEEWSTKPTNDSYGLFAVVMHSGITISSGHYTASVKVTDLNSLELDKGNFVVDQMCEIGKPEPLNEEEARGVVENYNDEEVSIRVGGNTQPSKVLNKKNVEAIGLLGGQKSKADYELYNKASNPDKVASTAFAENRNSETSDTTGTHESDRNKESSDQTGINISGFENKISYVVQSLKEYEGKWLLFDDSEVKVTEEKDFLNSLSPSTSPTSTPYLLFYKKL

The assay deals with Ubiquitin carboxyl-terminal hydrolase 1 (Homo sapiens) (UniProt O94782). Description: Inhibitors of USP1/UAF1: Primary Screen. Further: nearly all actives have a fitted effect of over 60% in size. Conditions: recombinant USP1/UAF1, Ub-Rhodamine cleavage fluorescence; series mostly up to 57.1 µM; activity change, negative = inhibition: at the top concentration. An excerpt:
Deubiquitinating enzymes (DUBs) are a class of enzymes that can cleave isopeptide bond formed between the C-terminal carboxylate of ubiquitin and a lysine side-chain amino group on the target protein. Among them, ubiquitin specific proteases (USPs) constitute the largest DUB family. Human USPs are emerging as promising targets for pharmacological intervention because of their connection to a number of human diseases, including prostate, colon and breast cancer (1, 2), pediatric acute lymphoblastic leukemia (3), and familial cylindromatosis (4). The advantage of inhibiting USPs lies in the potential specificity of therapeutic intervention that can lead to better efficacy and reduce nonspecific side effects. In a collaboration between the University of Delaware and the NIH Chemical Genomics Center, a high-throughput screen assay was developed to screen for USP1/UAF1 inhibitors. This miniaturized assay has a fluorescent read-out and is used to screen the NIH Molecular Libraries Small Molecule Repository (MLSMR) in order to identify a small molecule that inhibits USP1. NIH Chemical Genomics Center [NCGC] NIH Molecular Libraries Probe Centers Network [MLPCN] MLPCN Grant: DA030552 Assay Submitter (PI): Zhihao Zhuang, University of Delaware 1. Priolo, C., et al. (2006) The isopeptidase USP2a protects human prostate cancer from apoptosis. Cancer Res 66, 8625-8632 2. Popov, N., et al. (2007) The ubiquitin-specific protease USP28 is required for MYC stability. Nat Cell Biol 9, 765-774 3. De Pitta, C., et al. (2005) A leukemia-enriched cDNA microarray platform identifies new transcripts with relevance to the biology of pediatric acute lymphoblastic leukemia. Haematologica 90, 890-898 4. Kovalenko, A., et al. (2003) The tumour suppressor CYLD negatively regulates NF-kappaB signalling by deubiquitination. Nature 424, 801-805
3 microliters of reagents (buffer in columns 3 and 4 as negative control and 1nM USP1/UAF1 complex in columns 1, 2, and 5-48) are dispensed into Greiner black solid bottom 1536-well assay plates. Compounds are then transferred via Kalypsys pin tool equipped with 1536-pin array (10nl slotted pins, V&P Scientific, San Diego, CA). Following an incubation step of 15 min at room temperature, 1ul of Ub-Rho substrate (150nM final concentration) is added to initiate the reaction. The plates are immediately centrifuged at 1000 rpm for 15 seconds, and subsequently transferred to a ViewLux high-throughput CCD imager (PerkinElmer) wherein kinetic measurements of fluorescence are acquired using 480 nm excitation/540 nm emission filter set (6 reads every 60 seconds, see Table 1). All reagents are diluted in an assay buffer consisting of 50mM HEPES (pH 7.8), 0.5mM EDTA, 0.1 mg/ml BSA, 1mM TCEP, and 0.01% Tween-20.
For `CCOc1ccc(CCNC(=O)c2cc3c(=O)n(C)c4ccccc4c3n2C)cc1`, the “activity change, negative = inhibition” value is -22.7%.

In the case of `COc1ccc(-c2nc(Cn3c(=O)cc(C)c4c(C)nn(-c5ccccc5)c43)c(C)o2)c(OC)c1`, the “activity change, negative = inhibition” value is -5.06%.

`CCCN(CCC)C(=O)C1CCCN(c2ncnc3c2nc2n3CCCCC2)C1` (stereo not given): the “activity change, negative = inhibition” value is -8.4%.

Take `Cc1ccc(-c2cnc(NCc3ccc(C(C)C)cc3)n2C)cc1`: the “activity change, negative = inhibition” value was -27.3%.

On to `Cc1cc(C)nc(NS(=O)(=O)c2ccc(NC(=O)c3cc(=O)c4ccc(C)c(C)c4o3)cc2)n1`, for which the “activity change, negative = inhibition” value was -20.7%.

With `O=C1Nc2ccc([N+](=O)[O-])cc2C1=Nc1cccc(CO)c1`, the Potency was 25.1 µM (active).

Consider `CCc1ccc(NC(=O)c2cc(S(=O)(=O)N3CCCC(C)C3)cn2C)cc1` (stereo not given), for which the “activity change, negative = inhibition” value was -21.5%.

Turning to `COc1ccccc1NC(=O)c1cc(S(=O)(=O)NCCc2ccccc2)ccc1F`, the “activity change, negative = inhibition” value was -29.6%.

Regarding `COc1ccc(S(=O)(=O)Nc2cc3c(C(=O)OC(C)C)c(C)oc3c3ccccc23)cc1`, the “activity change, negative = inhibition” value was -16%.

In the case of `CCC(=O)N1c2ccccc2CC1C(=O)N1CCN(c2ccccc2F)CC1` (stereo not given), the “activity change, negative = inhibition” value is -13.4%.

Take `CN(C(=O)c1ccc2c(c1)N(Cc1cccc(Cl)c1)C(=O)c1ccccc1S2=O)C1CCCCC1` (stereo not given): the “activity change, negative = inhibition” value is -9.49%.

With `Cc1ccc(Cl)cc1N(C)C(=O)C1CCCN(c2ncnc3onc(-c4ccc(F)cc4)c23)C1` (stereo not given), the “activity change, negative = inhibition” value is -14.7%.

Regarding `O=c1[nH]c2cc(Br)ccc2n2cccc12`, the “activity change, negative = inhibition” value is -11.5%.

As to `Cn1c(COc2ccccc2C(C)(C)C)nc2ccccc21`, the “activity change, negative = inhibition” value is 3.12%.

For the molecule `CCc1ccc(NC(=O)c2cnc3c(-c4ccccc4)c(C)nn3c2C)cc1`, the “activity change, negative = inhibition” value is -11.2%.

`O=C(/C=C/c1ccc(N2CCOCC2)cc1)c1ccccc1`: the Potency was 25.1 µM (active).

On to `Cc1ccc(S(=O)(=O)/N=S(\C)C(C)C)cc1` (stereo not given), for which the “activity change, negative = inhibition” value is -16.3%.

Regarding `CCOc1ccc(CCNC(=O)c2ccc3c(c2)sc2nc(-c4ccc(F)cc4)cn23)cc1OCC`, the “activity change, negative = inhibition” value is 2.52%.

On to `CCOc1ccccc1C(=O)NC1(C(F)(F)F)C(=O)Nc2c1c(=O)[nH]c(=O)n2-c1ccc(F)cc1` (stereo not given), for which the “activity change, negative = inhibition” value was -16.2%.

Turning to `O=C(NCC(c1cccnc1)N1CCc2ccccc21)c1cccc(C(F)(F)F)c1` (stereo not given), the “activity change, negative = inhibition” value was -8.98%.

With `CCOC(=O)c1c(C)[nH]c(CCC(=O)Nc2ccc(OC)c(OC)c2)c1C`, the “activity change, negative = inhibition” value is -19%.

On to `COc1ccc(-c2cn3c(n2)sc2cc(C(=O)Nc4ccc(F)cc4)ccc23)cc1`, for which the “activity change, negative = inhibition” value is 6.29%.

`COc1cccc(C(=O)Nc2ccc3oc(-c4ccc5ccccc5c4)nc3c2)c1`: the “activity change, negative = inhibition” value was -16.5%.

Regarding `CCOC(=O)c1cccc(NC(=O)C(Cc2ccccc2)NS(=O)(=O)c2cccc3nsnc23)c1` (stereo not given), the “activity change, negative = inhibition” value is -8.9%.

For `Cc1csc2nc(COC(=O)c3ccc(NC(=O)COc4ccccc4F)cc3)cc(=O)n12`, the “activity change, negative = inhibition” value was -3.82%.

Regarding `Cc1c(C(=O)N2CCCC2)oc2c1-c1nn(CC(=O)NCc3ccc(OC(C)C)cc3)cc1CC2`, the “activity change, negative = inhibition” value was -23.5%.

With `CCOC(=O)CNC(=O)c1cc2c(=O)n3cccc(C)c3nc2s1`, the “activity change, negative = inhibition” value is 8.57%.

`Cc1ccc(S(=O)(=O)Nc2nc(N)n(-c3ccccc3)n2)cc1`: the “activity change, negative = inhibition” value is -2.87%.

For the molecule `COc1ccc(OC)c(-c2noc(N3CCN(c4cc(Cl)ccc4C)CC3)n2)c1`, the “activity change, negative = inhibition” value is -14.9%.

For the molecule `COC(=O)c1cc(NC(=O)CCc2c(C)nc3c4c(C)cc(C)nc4nn3c2C)cc(C(=O)OC)c1`, the “activity change, negative = inhibition” value was -2.6%.

Regarding `Cc1ccc2cccc(NC(=O)c3ccc(OC(C)C)cc3)c2n1`, the “activity change, negative = inhibition” value is -22.6%.

Consider `COc1ccc(Cn2ccn(CC(=O)Nc3cc(C)ccc3C)c(=O)c2=O)cc1`, for which the “activity change, negative = inhibition” value was 4.85%.

For the molecule `Cc1onc(-c2ccc(F)cc2F)c1C(=O)Nc1cccc(C(F)(F)F)c1`, the “activity change, negative = inhibition” value was -20.1%.

Consider `O=C(O)C(c1ccccc1)N1C(=O)/C(=C\c2ccc(-c3cccc(Cl)c3)o2)SC1=S` (stereo not given), for which the Potency was 35.5 µM (active).

As to `CC(=O)Nc1cccc(NC(=O)CSc2cn(CC(=O)N3CCCC3)c3ccccc23)c1`, the “activity change, negative = inhibition” value was 18.7%.

As for `CCN(CCCNC(=O)c1cc2c(=O)n(CC)c3ccccc3c2s1)Cc1ccccc1`, the Potency is 28.2 µM (active).

`Cc1ccc(Cl)cc1N1CCN(C(=O)c2cccn3c(=O)c4cc(Cl)ccc4nc23)CC1`: the “activity change, negative = inhibition” value was -23.4%.

For the molecule `CN1C(=O)c2cccc3c(N)ccc(c23)C1=O`, the Potency was 4.47 µM (active).

With `COc1ccc2c(c1)Cc1sc(NC(=O)c3ccccc3Br)nc1-2`, the Potency is 31.6 µM (active).

Turning to `Cc1cc(C)c(/C=C2\C(=O)Nc3ccccc32)[nH]1`, the Potency is 25.1 µM (active).

As to `CCS(=O)(=O)c1nc(S(=O)(=O)c2ccc(C)cc2)c(NCc2ccc(Cl)cc2)s1`, the “activity change, negative = inhibition” value was 1.22%.

With `CCCN1CCc2nc(N3CCN(C)CC3)ncc2C1`, the “activity change, negative = inhibition” value was 1.13%.

Consider `CC(C)(C)OC(=O)N1CCC(c2c(C(=O)NCc3ccccn3)cnn2-c2ccc(F)cc2)CC1`, for which the “activity change, negative = inhibition” value is 7.78%.

With `Cc1cccc(N2CCN(C(=O)Cn3ncc4c5ccccc5n(C)c4c3=O)CC2C)c1` (stereo not given), the “activity change, negative = inhibition” value is -14.7%.

In the case of `COc1ccc(C)cc1N(CC(=O)N1CCC(C)CC1)S(=O)(=O)c1ccc(C)cc1`, the “activity change, negative = inhibition” value is -0.585%.
